Sfp PPTase inh: qHTS Assay for Inhibitors of Bacillus subtilis Sfp phosphopantetheinyl transferase (PPTase). Biochemical Sfp PPTase activity, qHTS. Potency, µM, usual class: inhibitors. 3.5% of 310,000 active;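 also: the enzyme is Sfp with the accession as filed and its product quenches rhodamine fluorescence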
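Compounds were incubated with enzyme (final 15 nM) for 15 min at room temperature before substrate addition started the reaction. Fluorescence at 525 nm excitation, 598 nm emission was recorded immediately and after 30 minutes.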
uPA surface inh: qHTS for Inhibitors of Cell Surface uPA Generation; cell surface uPA generation assay, qHTS; Potency, µM (titrated, usually from 38.3 µM), actives largely listed as inhibitors; 0.31% of 330,000 active; AID 540303, 2011; active = well fitted inhibition curve with a large enough effect; inconclusive = small, poorly fitted or top-dose-only effect; inactive = no such curve, though single readings can be large or run the other way; tested in mouse RAW 264.7 cells; also: nearly all actives have a fitted effect of over 55% in size
TCR act: Activators of T cell receptors: qHTS campaign; primary human leukocytes, anti-CD3, IL-2 HTRF, 48 h; Potency, µM (doses to about 9.22 µM), actives largely listed as activators; 330,000 tested, under 10 active
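Compounds are tested in HTS on primary human leukocytes co-incubated with a-CD3 beads for 48 hr. IL-2 output is measured by time-resolved FRET.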
ClpP mod: qHTS Assay for Activators of ClpP | Potency, µM (doses to about 57.5 µM) | 1.9% of 340,000 active | ATP-dependent Clp protease proteolytic subunit (Bacillus subtilis (strain 168)), P80244 | AID 651965, 2013 | purified B. subtilis ClpP, FRET peptide cleavage, 20 min; active = well fitted falling curve with a large enough effect; inconclusive = small, poorly fitted or top-dose-only effect; inactive = no such curve, though single readings can be large or run the other way; also: the source files actives as falling curves though it sought activators and does not explain the sign; nearly all actives have a fitted effect of over 65% in size
Target sequence (P80244 whole entry, looked up): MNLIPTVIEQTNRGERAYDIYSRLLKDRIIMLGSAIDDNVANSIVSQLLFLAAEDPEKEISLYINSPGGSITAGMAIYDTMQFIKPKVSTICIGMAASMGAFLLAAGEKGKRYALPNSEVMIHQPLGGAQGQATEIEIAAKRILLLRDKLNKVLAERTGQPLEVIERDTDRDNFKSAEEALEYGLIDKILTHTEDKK
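Purified B. subtilis ClpP, 10 microg/mL final in Tris/HCl pH8 with KCl, BSA, glycerol and Tween-20, cleaved an Abz/nitrotyrosine-quenched decapeptide. Fluorescence (ex 320, em 430) was read at 0 and 20 min at room temperature. Delta was normalized to 5.8 microM ADEP and DMSO/no-enzyme controls.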
A number is an active result; i = inactive; ? = inconclusive; nt = no result given. Sampled rows, rich in hits. Any-hit rate of the full collection: about 4.2%. Unless noted, calls follow the shape of the dose curve; as a rule, active = well fitted curve in the direction sought with a large enough effect; inconclusive = small, poorly fitted or top-dose-only effect, or another doubt; inactive = no such curve, though single readings can be large; an effect the other way counts as inactive or inconclusive.

SMILES	Sfp PPTase inh	uPA surface inh	TCR act	ClpP mod
c1coc(-c2nc3n(n2)C2(CCCCC2)[C@@H]2CCCC[C@@H]2N3)c1	nt	nt	nt	i
COCC(C)NC(=O)c1ccccc1OC(C)=O (stereo not drawn)	i	i	i	25µM
O=C(NCC(=O)N1CCN(c2ncccn2)CC1)c1ccccc1F	nt	i	i	i
COc1cc(OC)c2c(-c3cccc(-c4ccc(OC)c(F)c4)c3)cc(=O)oc2c1	i	?	i	?
CCO/C=C1\C(=O)N(c2ccccc2)C(=O)c2ccccc21	i	i	i	32µM
O=S(=O)(c1ccc(N2CCOCC2)c(Cl)c1)N1CCOCC1	i	i	i	nt
CCCSc1cc(NCCOC(=O)CCC)c([N+](=O)[O-])c2nonc12	i	i	i	i
Cc1ccc(N=C2NC(=O)/C(=C\c3ccsc3)S2)c(C)c1	79.4µM	i	i	i
CCc1ccc(NC(=O)CSC2=Nc3ccccc3C3=NC(CC(=O)NC4CCCCC4)C(=O)N23)cc1 (stereo not drawn)	nt	nt	nt	i
Cc1cc(C)nc(NN=C2CCCC2)n1	?	i	i	i
CC1(C)Cc2cccc(OCC(=O)OCC(=O)Nc3ccc(C(N)=O)cc3)c2O1	nt	i	i	25µM
COc1cc(C2Nc3cccc4cccc(c34)N2)ccc1O	44.7µM	i	nt	i
CC(C)n1ncc2c(C(=O)NCCc3ccc(S(N)(=O)=O)cc3)cc(C3CC3)nc21	nt	i	i	32µM
Cc1ccc(CN(C)C(=O)c2ccccc2NC(=O)c2ccccc2)o1	nt	i	i	i
C=CCn1c2ccccc2c2n[nH]c(=S)nc21	39.8µM	i	nt	i
COc1ccc(-n2nc3c(N4CCCC(C(=O)NCc5ccccc5C)C4)nnc(C)c3c2C)cc1 (stereo not drawn)	nt	nt	nt	28µM
COc1ccc2oc(C(=O)OCC(=O)Nc3ccccc3)c(C)c2c1	i	i	i	28µM
O=C(NC(=S)N1CCCc2ccccc21)c1ccccc1	i	i	i	i
O=C(/C=C/c1ccc2c(c1)OCO2)NCc1ccco1	i	i	i	28.2µM
O=C(CCOc1ccccc1)N1CCN(c2ccc(O)cc2)CC1	50µM	i	i	nt
CCCOc1ccccc1/C=C1/C(=O)ON=C1C	56.2µM	i	i	i
CCCCN1C(=O)C(CC(=O)NCC2CCCCC2)CC(C(=O)N2CCOCC2)=C1C (stereo not drawn)	nt	nt	nt	i
CCN(CC(=O)Nc1ccc(NC(C)=O)cc1)CC(=O)Nc1ccc(Cl)c(Cl)c1	56µM	i	i	i
COc1cc(OC)cc(-c2c(-c3ccc(C(C)=O)cc3)c3cc(-c4cccc5[nH]ccc45)ccc3n2C)c1	nt	i	i	i
CCOc1cc(CN2CCSCC2)ccc1O	i	nt	i	i
SMILES	Sfp PPTase inh	uPA surface inh	TCR act	ClpP mod
Cc1cc(C)cc(NC(=O)c2oc3ccccc3c2COc2ccccc2)c1	i	i	i	25µM
CC(=O)c1cccc(NC(=S)Nc2cccc3ccccc23)c1	i	i	i	i
CC(NC(=O)c1cccc(S(=O)(=O)N2CCN(Cc3ccccc3)CC2)c1)c1ccc(Br)cc1 (stereo not drawn)	i	i	i	25.1µM
CC[n+]1ccccc1/C=C1\Sc2ccc(C)cc2N1C	i	7.08µM	i	i
O=C(c1ccco1)N1N=C(c2ccc(Cl)cc2)CC1c1ccco1 (stereo not drawn)	?	i	i	i
Oc1cccc(-c2nc(-c3cccs3)c(-c3cccs3)[nH]2)c1	nt	nt	nt	25µM
Clc1ccccc1-c1nnc2sc(-c3ccncc3)nn12	i	i	i	i
CCCCc1nc(NCCNC(=O)c2ccco2)c(C#N)c2c1CSC(C)(C)C2	?	i	i	25µM
Cc1ccc(CN2CCSc3ccc(C(=O)Nc4ccc(F)cc4F)cc32)cc1	nt	nt	nt	i
CCC(C)(C)n1nnnc1C(c1cc2ccc(OC)cc2[nH]c1=O)N1CCc2ccccc21 (stereo not drawn)	10µM	nt	i	i
CCCCC[n+]1ccn(-c2nc3ccccc3nc2[N-]S(=O)(=O)c2ccc(C)cc2)c1	56µM	i	i	i
Cc1ccc(COc2ccc(-c3nnco3)cc2)cc1	i	i	i	i
COc1cc2c(cc1OC)CN(C(=O)CCNC(=O)c1ccccc1Cl)CC2	nt	i	i	i
CCOc1ccc(N2C(=O)c3cccnc3C2Nc2ccc(Cl)cc2)cc1 (stereo not drawn)	i	nt	i	i
